Measured values taken from PubChem BioAssay (Tox21).
Results filed as inconclusive are left out. Calls of active or inactive are those of the source. Calls come from the whole dose curve; as a rule, active = well fitted curve in the direction sought with a large enough effect in the repeat runs; inconclusive = weak or mixed curves; inactive = no such curve, though single readings can be large; an effect the other way counts as inactive or inconclusive. Positions of bridges follow the written chain, without caps; N, C: chain ends. Non-standard residues stand in square brackets, D forms with d. Residues, ends and D or L forms follow the SMILES beside them. hArg = N=C(N)NCCCC[C@H](N)C(=O)O; Mpa = O=C(O)CCS

Legend:
[1] = target: Nuclear receptor subfamily 1 group I member 2 (Rattus norvegicus) (UniProt Q9R1A7); experiment: Rat pregnane X receptor (rPXR) activation by small molecules, qHTS assay (AID 1346983); settings: rPXR luciferase reporter cells, One-Glo luminescence, 24 h; stronger effect = higher value; note: nearly all actives have a fitted effect of over 20% in size
Sequence of Nuclear receptor subfamily 1 group I member 2 (Rattus norvegicus) (Q9R1A7 whole entry, looked up): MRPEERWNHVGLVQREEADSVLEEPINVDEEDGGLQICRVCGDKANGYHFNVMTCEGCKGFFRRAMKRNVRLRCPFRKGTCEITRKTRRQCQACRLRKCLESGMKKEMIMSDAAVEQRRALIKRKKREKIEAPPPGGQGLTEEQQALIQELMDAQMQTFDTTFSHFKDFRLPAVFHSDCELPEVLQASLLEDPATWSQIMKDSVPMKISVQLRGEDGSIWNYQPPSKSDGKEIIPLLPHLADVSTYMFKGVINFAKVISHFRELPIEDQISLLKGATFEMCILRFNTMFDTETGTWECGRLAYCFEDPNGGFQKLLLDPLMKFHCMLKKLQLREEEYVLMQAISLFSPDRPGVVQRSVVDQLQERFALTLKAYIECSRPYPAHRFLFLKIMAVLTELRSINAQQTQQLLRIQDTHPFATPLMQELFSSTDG
How it was run: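 Cell-based rPXR activation assay: rPXR cells, 2,000 per well, rested 5hr at 37 C, then exposed to compounds in DMSO for 24 hr at 37 C. Luciferase activity read by One-Glo luminescence after 30 min at room temperature.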

[2] = target: Nuclear receptor subfamily 1 group I member 2 (Homo sapiens) (UniProt O75469); experiment: CYP3A4 induction through human pregnane X receptor (PXR) by small molecules, qHTS assay (AID 1346984); settings: DPX-2 HepG2 PXR, CYP3A4-luciferin luminescence, 24 h; series mostly up to 46.1 µM; note: nearly all actives have a fitted effect of over 40% in size; note: potency is the fitted concentration of half-maximal effect
How it was run: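 DPX-2 reporter cells; 24h cpd, 37C; Luciferin-IPA 3uM final x3h; One-Glo 30 min RT; lumi read.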

[3] = target: Nuclear receptor subfamily 1 group I member 2 (Homo sapiens) (UniProt O75469); experiment: Human pregnane X receptor (PXR) activation by small molecules, qHTS assay (AID 1346985); settings: DPX-2 HepG2 CYP3A4-luciferase, 24 h; series mostly up to 38.3 µM; note: nearly all actives have a fitted effect of over 40% in size; note: potency is the fitted concentration of half-maximal effect
How it was run: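 DPX-2 cells (HepG2 co-transfected with a PXR response element and a CYP3A4-promoter luciferase construct) were seeded at 2,000 per well, rested 5 hr at 37C, then exposed to DMSO-dissolved compounds for 24 hr. Activation was read as luciferase luminescence.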

[4] = target: Cytochrome P450 2D6 (Homo sapiens) (UniProt P10635); experiment: Cytochrome P450 Family 2 Subfamily D Member 6 (CYP2D6) small molecule antagonists: luciferase reporter qHTS assay (AID 1671196); settings: P450-Glo CYP2D6 enzyme assay, luciferin luminescence, 1 h; series mostly up to 115 µM; note: nearly all actives have a fitted effect of over 50% in size; note: potency is the fitted concentration of half-maximal effect
Sequence of Cytochrome P450 2D6 (Homo sapiens) (P10635 whole entry, looked up): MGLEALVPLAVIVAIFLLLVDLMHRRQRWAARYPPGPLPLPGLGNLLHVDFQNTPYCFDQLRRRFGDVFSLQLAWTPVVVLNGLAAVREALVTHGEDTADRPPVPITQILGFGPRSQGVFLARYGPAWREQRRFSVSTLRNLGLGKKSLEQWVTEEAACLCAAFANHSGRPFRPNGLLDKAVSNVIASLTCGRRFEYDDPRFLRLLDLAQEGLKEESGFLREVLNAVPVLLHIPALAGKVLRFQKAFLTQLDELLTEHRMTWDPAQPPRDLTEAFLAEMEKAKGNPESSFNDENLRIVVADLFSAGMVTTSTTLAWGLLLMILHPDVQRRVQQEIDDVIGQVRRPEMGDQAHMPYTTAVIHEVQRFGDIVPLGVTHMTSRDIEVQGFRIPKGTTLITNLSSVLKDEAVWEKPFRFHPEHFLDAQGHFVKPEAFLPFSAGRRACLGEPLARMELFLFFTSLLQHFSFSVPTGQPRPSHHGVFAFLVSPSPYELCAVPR
How it was run: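 Inhibition of CYP2D6 was gauged by loss of luminescence, since light produced tracks the luciferin generated from a proluciferin substrate. A 10 min room-temperature preincubation preceded 1 h NADPH-supported turnover.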

[5] = target: Cytochrome P450 2C19 (Homo sapiens) (UniProt P33261); experiment: Cytochrome P450 Family 2 Subfamily C Member 19 (CYP2C19) small molecule antagonists: luciferase reporter qHTS assay (AID 1671197); settings: P450-Glo CYP2C19 enzyme, luciferin luminescence, 1 h; series mostly up to 115 µM; note: nearly all actives have a fitted effect of over 65% in size
Sequence of Cytochrome P450 2C19 (Homo sapiens) (P33261 whole entry, looked up): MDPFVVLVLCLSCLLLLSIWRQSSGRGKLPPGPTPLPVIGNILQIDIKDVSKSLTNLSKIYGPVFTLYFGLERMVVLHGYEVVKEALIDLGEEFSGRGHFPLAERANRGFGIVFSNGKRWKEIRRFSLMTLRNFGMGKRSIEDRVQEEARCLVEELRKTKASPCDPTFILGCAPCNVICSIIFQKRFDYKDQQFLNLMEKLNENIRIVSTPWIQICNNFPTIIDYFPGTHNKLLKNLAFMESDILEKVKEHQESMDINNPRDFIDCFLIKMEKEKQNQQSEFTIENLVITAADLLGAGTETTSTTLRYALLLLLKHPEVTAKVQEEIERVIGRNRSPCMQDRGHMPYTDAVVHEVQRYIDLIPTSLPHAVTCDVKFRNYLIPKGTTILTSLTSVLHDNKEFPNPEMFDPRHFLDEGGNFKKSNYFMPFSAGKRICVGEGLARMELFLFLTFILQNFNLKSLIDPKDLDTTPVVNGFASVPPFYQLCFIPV
How it was run: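 Quantitative high-throughput screen of the Tox21 library using CYP2C19 with proluciferin substrate. Reaction: NADPH regeneration, 37C, 1 h, after 10 min compound preincubation at room temperature. Readout: luminescence.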

[6] = target: Cytochrome P450 2C9 (Homo sapiens) (UniProt P11712); experiment: Cytochrome P450 Family 2 Subfamily C Member 9 (CYP2C9) small molecule antagonists: luciferase reporter qHTS assay (AID 1671198); settings: P450-Glo CYP2C9 enzyme assay, luciferin luminescence; series mostly up to 115 µM; note: nearly all actives have a fitted effect of over 50% in size
Sequence of Cytochrome P450 2C9 (Homo sapiens) (P11712 whole entry, looked up): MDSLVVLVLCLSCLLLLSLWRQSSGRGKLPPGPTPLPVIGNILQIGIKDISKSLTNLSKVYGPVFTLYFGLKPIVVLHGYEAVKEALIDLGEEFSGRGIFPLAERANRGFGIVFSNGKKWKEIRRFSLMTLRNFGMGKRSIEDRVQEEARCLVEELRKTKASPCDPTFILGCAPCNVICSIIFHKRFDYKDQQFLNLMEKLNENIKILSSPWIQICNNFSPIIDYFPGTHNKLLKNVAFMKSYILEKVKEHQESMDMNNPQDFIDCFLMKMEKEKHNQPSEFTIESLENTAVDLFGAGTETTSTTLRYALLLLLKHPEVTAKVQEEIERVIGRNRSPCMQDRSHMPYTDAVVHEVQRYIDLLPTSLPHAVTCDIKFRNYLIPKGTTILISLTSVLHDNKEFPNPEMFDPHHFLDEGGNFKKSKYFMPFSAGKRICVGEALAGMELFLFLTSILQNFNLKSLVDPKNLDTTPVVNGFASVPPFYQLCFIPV
How it was run: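 P450-Glo proluciferin substrate with CYP2C9 enzyme; 10 min RT preincubation, then NADPH regeneration 1 h at 37C; luciferin detection reagent 20 min RT, luminescence in relative luminescence units.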

[7] = target: Cytochrome P450 1A2 (Homo sapiens) (UniProt P05177); experiment: Cytochrome P450 Family 1 Subfamily A Member 2 (CYP1A2) small molecule antagonists: luciferase reporter qHTS assay (AID 1671199); settings: P450-Glo CYP1A2 enzyme, luciferin luminescence, 1 h; series mostly up to 115 µM; note: nearly all actives have a fitted effect of over 50% in size
Sequence of Cytochrome P450 1A2 (Homo sapiens) (P05177 whole entry, looked up): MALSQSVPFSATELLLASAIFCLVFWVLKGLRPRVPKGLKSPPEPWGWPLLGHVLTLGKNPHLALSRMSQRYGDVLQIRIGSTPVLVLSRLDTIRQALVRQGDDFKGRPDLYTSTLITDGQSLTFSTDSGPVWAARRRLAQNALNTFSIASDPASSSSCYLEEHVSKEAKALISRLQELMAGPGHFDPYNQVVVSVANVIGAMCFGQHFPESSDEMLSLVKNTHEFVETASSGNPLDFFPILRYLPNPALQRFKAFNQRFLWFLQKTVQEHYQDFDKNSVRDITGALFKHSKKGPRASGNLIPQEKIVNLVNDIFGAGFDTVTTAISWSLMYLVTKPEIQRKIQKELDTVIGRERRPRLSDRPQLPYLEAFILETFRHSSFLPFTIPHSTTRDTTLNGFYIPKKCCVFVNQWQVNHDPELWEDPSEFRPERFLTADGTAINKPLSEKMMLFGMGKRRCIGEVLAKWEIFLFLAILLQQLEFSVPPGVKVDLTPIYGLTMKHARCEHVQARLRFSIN
How it was run: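 Signal from luciferin formed by CYP1A2 from a proluciferin substrate is read as luminescence, expressed in relative luminescence units. Compounds sit with enzyme 10 min, NADPH-driven reaction runs 1 h, all at room temperature.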

[8] = target: Voltage-gated inwardly rectifying potassium channel KCNH2 (Homo sapiens) (UniProt Q12809); experiment: Human Ether-a-go-go-Related Gene (hERG) channel small molecule antagonists: fluorescence cell-based qHTS assay (AID 1671200); settings: hERG-U2OS cells, FluxOR thallium flux fluorescence; series mostly up to 76.8 µM;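 note: hERG-expressing U2OS cells given a thallium stimulus after FluxOR II dye loading; nearly all actives have a fitted effect of over 50% in size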
Sequence of Voltage-gated inwardly rectifying potassium channel KCNH2 (Homo sapiens) (Q12809 whole entry, looked up): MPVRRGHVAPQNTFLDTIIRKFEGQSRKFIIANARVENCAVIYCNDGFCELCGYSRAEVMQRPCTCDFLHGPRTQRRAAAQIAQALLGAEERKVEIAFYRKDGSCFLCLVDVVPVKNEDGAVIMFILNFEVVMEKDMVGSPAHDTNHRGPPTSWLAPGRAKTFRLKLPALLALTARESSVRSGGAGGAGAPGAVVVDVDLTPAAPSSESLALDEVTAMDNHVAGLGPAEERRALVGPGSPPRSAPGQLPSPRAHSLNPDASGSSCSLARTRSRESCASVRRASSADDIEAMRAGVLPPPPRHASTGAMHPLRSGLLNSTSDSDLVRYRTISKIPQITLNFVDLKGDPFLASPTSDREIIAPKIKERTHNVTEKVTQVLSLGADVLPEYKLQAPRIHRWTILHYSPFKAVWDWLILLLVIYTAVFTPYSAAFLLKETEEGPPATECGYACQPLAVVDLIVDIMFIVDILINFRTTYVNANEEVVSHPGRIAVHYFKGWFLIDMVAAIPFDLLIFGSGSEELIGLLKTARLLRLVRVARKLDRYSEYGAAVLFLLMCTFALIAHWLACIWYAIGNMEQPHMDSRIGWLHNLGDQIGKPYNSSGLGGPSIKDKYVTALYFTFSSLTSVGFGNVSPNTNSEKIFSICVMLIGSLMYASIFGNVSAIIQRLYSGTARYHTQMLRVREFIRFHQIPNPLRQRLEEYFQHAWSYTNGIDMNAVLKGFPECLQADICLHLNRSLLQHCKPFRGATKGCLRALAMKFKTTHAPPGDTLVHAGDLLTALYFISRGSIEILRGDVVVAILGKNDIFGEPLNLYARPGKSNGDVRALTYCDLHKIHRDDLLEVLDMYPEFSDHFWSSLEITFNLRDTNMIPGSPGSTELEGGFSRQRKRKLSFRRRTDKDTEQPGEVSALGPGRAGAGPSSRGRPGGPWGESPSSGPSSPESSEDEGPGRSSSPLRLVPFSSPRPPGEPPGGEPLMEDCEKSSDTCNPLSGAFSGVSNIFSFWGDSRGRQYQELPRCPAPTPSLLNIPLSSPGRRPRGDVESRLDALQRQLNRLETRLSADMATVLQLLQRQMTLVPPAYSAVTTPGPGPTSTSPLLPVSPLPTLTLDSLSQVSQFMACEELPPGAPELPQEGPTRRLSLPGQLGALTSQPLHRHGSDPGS
How it was run: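 Kinetic two-minute fluorescence traces, sampled at 1 s, were collected following thallium stimulus of U2OS cells (1000 per well) that had been cultured overnight at 37 C and loaded with FluxOR II.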

[9] = target: Cytochrome P450 3A4 (Homo sapiens) (UniProt P08684); experiment: Cytochrome P450 Family 3 Subfamily A Member 4 (CYP3A4) small molecule antagonists: luciferase reporter qHTS assay (AID 1671201); settings: P450-Glo CYP3A4 enzyme, luciferin luminescence, 1 h; series mostly up to 115 µM; note: nearly all actives have a fitted effect of over 50% in size; note: potency is the fitted concentration of half-maximal effect
Sequence of Cytochrome P450 3A4 (Homo sapiens) (P08684 whole entry, looked up): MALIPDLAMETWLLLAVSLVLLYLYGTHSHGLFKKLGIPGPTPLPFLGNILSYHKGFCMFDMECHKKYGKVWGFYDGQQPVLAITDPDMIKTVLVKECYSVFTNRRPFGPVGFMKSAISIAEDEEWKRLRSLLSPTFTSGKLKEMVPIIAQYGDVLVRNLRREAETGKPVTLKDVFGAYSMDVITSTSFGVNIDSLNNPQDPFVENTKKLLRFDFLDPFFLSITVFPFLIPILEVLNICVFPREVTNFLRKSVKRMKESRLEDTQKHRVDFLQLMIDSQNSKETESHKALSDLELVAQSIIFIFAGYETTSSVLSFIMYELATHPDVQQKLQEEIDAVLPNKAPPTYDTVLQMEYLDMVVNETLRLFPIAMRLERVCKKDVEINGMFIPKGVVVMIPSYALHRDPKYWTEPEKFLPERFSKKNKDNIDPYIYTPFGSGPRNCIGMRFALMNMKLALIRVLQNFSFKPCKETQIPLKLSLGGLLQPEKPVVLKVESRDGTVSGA
How it was run: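 Proluciferin-to-luciferin conversion by CYP3A4, NADPH-regenerated, 1 h RT; luminescence read as RLU. Ketoconazole as control.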
% is set by controls: 0 for no effect and ±100 for the full control effect.

O=C(CN1CCNCC1)NC1CCCCC1
inactive: max activation [1] -3.24% | Potency [2] | Potency [3] | Potency [4] | Potency [5] | Potency [6] | Potency [7] | Potency [8] | Potency [9]

C=CCN1C[C@H](C(=O)N(CCCN(C)C)C(=O)NCC)C[C@@H]2c3cccc4[nH]cc(c34)C[C@H]21
active: Potency [2] 12.6 µM | Potency [3] 15.8 µM | Potency [4] 2.45 µM | Potency [9] 0.977 µM
inactive: max activation [1] -1.45% | Potency [5] | Potency [6] | Potency [7]

CC(=O)Nc1ccc(OC(=O)c2ccccc2OC(C)=O)cc1
inactive: max activation [1] 1.26% | Potency [2] | Potency [3] | Potency [5] | Potency [6] | Potency [8] | Potency [9]

COc1ccc2c(c1)c1c3n2CCN(C)C3=NCC1
active: Potency [4] 15.5 µM
inactive: max activation [1] 5.26% | Potency [2] | Potency [3] | Potency [5] | Potency [6] | Potency [8] | Potency [9]

NC(=O)[C@@H]1CSSCCC(=O)N[C@@H](CCCCN=C(N)N)C(=O)NCC(=O)N[C@@H](CC(=O)O)C(=O)N[C@@H](Cc2c[nH]c3ccccc23)C(=O)N2CCC[C@H]2C(=O)N1 ([Mpa][hArg]GDWPC-NH2; disulfide 1-7)
inactive: max activation [1] -0.95% | Potency [2] | Potency [3] | Potency [5] | Potency [6] | Potency [7] | Potency [8] | Potency [9]

CCC[C@@H]1C[C@@H](C(=O)N[C@@H]([C@H]2O[C@H](SC)[C@H](O)[C@@H](O)[C@H]2O)[C@@H](C)O)N(C)C1
inactive: max activation [1] 0.287% | Potency [2] | Potency [3] | Potency [5] | Potency [6] | Potency [7] | Potency [8] | Potency [9]

CN1C[C@@H]2C[C@H]1CN2c1cc2c(cc1F)c(=O)c(C(=O)O)cn2C1CC1
inactive: max activation [1] -1.05% | Potency [2] | Potency [3] | activity change, negative = inhibition [4] 4.43% [at 23.6 µM] | activity change, negative = inhibition [5] 35.3% [at 23.6 µM] | activity change, negative = inhibition [6] 8.53% [at 23.6 µM] | activity change, negative = inhibition [7] -8.84% [at 23.6 µM] | activity change, negative = inhibition [8] 0.182% [at 15.8 µM] | activity change, negative = inhibition [9] 4.83% [at 23.6 µM]

Nc1nc(-c2ccccc2)c(Br)c(=O)[nH]1
inactive: max activation [1] -0.177% | Potency [2] | Potency [3] | Potency [4] | Potency [5] | Potency [6] | Potency [7] | Potency [8] | Potency [9]

CC1CCc2c(N3CCC(O)CC3)c(F)cc3c(=O)c(C(=O)O)cn1c23 (stereo unspecified)
inactive: max activation [1] -2.67% | Potency [2] | Potency [3] | Potency [4] | Potency [7] | Potency [8] | Potency [9]

O=C(Cn1ccnc1[N+](=O)[O-])NCc1ccccc1
inactive: max activation [1] -1.78% | Potency [2] | Potency [3] | Potency [6] | Potency [7] | Potency [8] | Potency [9]

OC[C@H]1O[C@@H](O[C@@H]2[C@@H](CO)O[C@](O)(CO)[C@H]2O)[C@H](O)[C@@H](O)[C@H]1O
inactive: max activation [1] -1.58% | Potency [2] | Potency [3] | Potency [4] | Potency [5] | Potency [6] | Potency [7] | Potency [8] | Potency [9]

CC(C)OC(=O)OCOP(=O)(CO[C@H](C)Cn1cnc2c(N)ncnc21)OCOC(=O)OC(C)C
inactive: max activation [1] -6.83% | Potency [2] | Potency [3] | Potency [4] | Potency [5] | Potency [7] | Potency [8]
